Molecules are shown by their SMILES. Active and inactive are the calls of the source. How the source made its calls: active means hit-call score of the fitted dose curve at least 0.9, where 1 is the maximum; inactive means score below 0.9.

A short description of this assay: STM_H9_CystineISnorm_perc: Stemina devTOX quickPredict H9 human embryonic stem cell (hESC)-based Assay for Cystine (CYSS) Metabolite Biomarker, Normalized (AID 2283713). The source says: STM_H9_secretome utilizes undifferentiated H9 cells to measure relative changes in two metabolites, ornithine (ORN) and cystine (CYSS) in the secretome, targeting a critical drop in the ORN/CYSS ratio as a biomarker for developmental toxicity.STM_H9_CystineISnorm_perc is one of 10 components calculated in the STM_H9_secretome assay. It measures the integrated area of the endogenous cystine normalized to the spiked-in isotopically labeled standard and to the median value of the 0.1% DMSO neutral control treatment using UPLC-HRMS technology.Data from the assay component STM_H9_CystineISnorm_perc was analyzed at the assay endpoint STM_H9_CystineISnorm_perc in the positive analysis fitting direction relative to DMSO as the negative control and baseline of activity. Using a type of binding reporter, gain or loss-of-signal activity can be used to understand relative metabolite change.
H9 hESCs maintained in a pluripotent state were exposed to test compound for 72h with chemical replenishment with media replacement every 24h. Cell-conditioned media from the final 24-h treatment period was collected for analysis of the targeted biomarker, and cell viability of the corresponding cell layer was assessed. The chemical library was tested in blinded fashion. Each test plate included 1uM Methotrexate (MTX; Selleck Chemicals, Houston, Texas) as a positive reference, 5 nM MTX as a negative reference, 0.1% DMSO as the neutral (vehicle) control, and sample-level media blanks.H9 cell-conditioned media from the final 24-h treatment period was collected for analysis of the targeted biomarker and cell viability was measured from the corresponding cell layer. Cell viability was measured using the CellTiter-Fluor assay (Promega, Madison, Wisconsin) based on proteolytic cleavage of a substrate to fluorescent signal proportional to the number of living cells. The cell viability Relative Fluorescence Unit (RFU) was background corrected and normalized to mean RFU of the neutral control (0.1% DMSO). The collected H9-cell-conditioned media samples were processed for targeted biomarker analysis as described (Palmer et al., 2013). Briefly, spent media samples were deproteinized (40% acetonitrile) and processed for UPLC-HRMS. Data acquisition was performed using 4 separate UPLC-HRMS systems, consisting of an Agilent 1290 Infinity LC system (Agilent Technologies) interfaced with an Agilent high-resolution mass spectrometer (models G6520A, G6520B, G6530A, and G6224A). A Waters Acquity UPLC BEH Amide column (2.1mm x 50mm, 1.7lm particle size; Waters, Milford, Massachusetts) maintained at 40C was applied for separation of metabolites using a 6.5min solvent gradient with 0.1% formic acid in water and 0.1% formic acid in acetonitrile (1.0ml/min flow rate). Data were acquired using MassHunter Acquisition software (version B 04.00, Agilent Technologies). The extracted ion chromatogram (EIC) areas for ORN, CYSS, and their respective spike-in C13-standards were determined using the Agilent MassHunter Quantitative Analysis software, version B.05.00 or newer (Agilent Technologies), and data were normalized as described in Palmer et al. (2017).
Consider `Clc1ccc(C(c2ccc(Cl)cc2)C(Cl)Cl)cc1`, for which the result was inactive.
For the compound `CCCCCCCCn1sccc1=O`, the half-maximal activity concentration (AC50) – broadly, the midpoint of the concentration-response curve, whichever way the signal moves – was 11.5 µM (active).
Same read-out and setting: in the case of `O=[N+]([O-])c1ccc(Oc2ccc(Cl)cc2Cl)cc1` it was 29.8 µM (active).
For the compound `CC(C)COC(=O)c1ccccc1C(=O)OCC(C)C`, the AC50 was 33 µM (active).
`OCCCBr`: the outcome was inactive.
Same read-out and setting: in the case of `CN(C)C(=O)Nc1ccc(Cl)cc1` it was “inactive”.
As to `C[N+](C)(C)CC1CO1` (stereo not given), the AC50 was 11 µM (active).
Same read-out and setting: the value for `[Cl-].[Cl-].[Hg+2]` was 0.882 µM (active); that for `CCCCOC(=O)c1ccccc1C(=O)OCc1ccccc1` was 32.6 µM (active).
With `Clc1ccc(Cl)c(Cl)c1`, the outcome was inactive.
Still for that read-out and setting: the value for `Brc1ccc(Oc2ccccc2)cc1` was “inactive”.
Turning to `Clc1ccc(C(c2ccc(Cl)cc2)C(Cl)(Cl)Cl)cc1`, the result was inactive.
Regarding `Cc1ccc(N)cc1`, the AC50 was 23.1 µM (active).
Consider `CO[C@@H]1[C@H](OC(=O)NC(=O)CCl)CC[C@]2(CO2)[C@H]1[C@@]1(C)O[C@@H]1CC=C(C)C`, for which the AC50 is 0.039 µM (active).
On the same count and under the same terms, the value for `CC(C)(C)C(O)(CCc1ccc(Cl)cc1)Cn1cncn1` (stereo not given) was 30.1 µM (active).
Take `Oc1ccc2ccc3cccc4ccc1c2c34`: the result was inactive.
On the same count and under the same terms, the value for `CCN(CC)N=O` was “inactive”.
Regarding `COC(=O)Nc1nc2ccccc2[nH]1`, the AC50 was 10 µM (active).
In the case of `COc1cc(C=O)cc2c1[C@H](COC(N)=O)[C@]1(OC(C)=O)ON2C[C@H]2[C@@H]1N2C(C)=O`, the AC50 was 0.0003 µM (active).
With `CNC(=O)Oc1cccc2c1OC(C)(C)C2`, the outcome was inactive.
As to `ClC1=C(Cl)[C@]2(Cl)[C@H]3[C@H]([C@@H]4C=C[C@H]3C4)[C@@]1(Cl)C2(Cl)Cl`, the outcome was inactive.
Regarding `CCC[CH2][Sn]([Cl])([CH2]CCC)[CH2]CCC`, the AC50 is 0.546 µM (active).
For the compound `O=C1CCCO1`, the outcome was inactive.
With `O=P(OCCCl)(OCCCl)OCCCl`, the outcome was inactive.
For `Nc1ccc(Oc2ccc(N)cc2)cc1`, the result was inactive.
Take `Cc1cccc(N)c1N`: the AC50 is 79 µM (active).
As for `Cn1cc(-c2ccccc2)c(=O)c(-c2cccc(C(F)(F)F)c2)c1`, the result was inactive.
Take `Cc1ccc(N)c(N)c1`: the concentration at half-maximal activity (AC50) is 23.4 µM (active).
The same measure, in the same setting: the value for `CCCCCCCCCCCCCN1CC(C)OC(C)C1` (stereo not given) was 2.78 µM (active); that for `CCCCCOC(=O)c1ccccc1C(=O)OCCCCC` was 19.8 µM (active).

The values are drawn from PubChem BioAssay (EPA / NIEHS).
